Values joined by “and” are separate entries in the source; they are usually repeats but may differ in a detail not shown here. Equal values may be shown once. Where a structure was tested more than once in an assay, its records may differ in their call. Active and inactive are the calls of the source. How the source made its calls: active means hit-call score of the fitted dose curve at least 0.9, where 1 is the maximum; inactive means score below 0.9.

In PubChem BioAssay (EPA / NIEHS) one finds outcome and AC50 data, which are given here for 38 compounds.

This experiment is described as follows: BSK_4H_SRB: Viability Assessment in the BioMAP Diversity Plus: 4H Assay (AID 2283027).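 On AC50: curves fitted both ways versus DMSO so AC50 may be loss or gain.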 The note with it: primary human endothelial cells (HUVEC). As for the experimental part: BSK_4H is a cell-based, multiplexed-readout assay that uses umbilical vein endothelium, a human vascular primary cell, with measurements taken at 24 hours after chemical dosing in a 96-well plate.BSK_4H_SRB is an assay component measured in the BSK_4H assay. It measures […] related to cell death using Sulforhodamine staining technology.Data from the assay component BSK_4H_SRB was analyzed into 1 assay endpoint. This assay endpoint, BSK_4H_SRB, was analyzed with bidirectional fitting relative to DMSO as the negative control and baseline of activity. Using a type of viability reporter, gain or loss-of-signal activity can be used to understand changes in the signaling. Furthermore, this assay endpoint can be referred to as a primary readout, because this assay has produced multiple assay endpoints where this one serves a signaling function. To generalize the intended target to other relatable targets, this assay endpoint is annotated to the cell morphology intended target family, where the subfamily is cell conformation.
The levels of cell surface (or secreted, indicated by the prefix "s") biomarker endpoints were measured by ELISA. Overt cytotoxicity to cells in confluent adherent cultures (all systems other than the BT system) was assessed by measuring total protein levels using sulforhodamine B (SRB) staining in parallel cultures at the time of biomarker measurements, indicated as SRB endpoints. For proliferation assays for adherent cell types, individual cell types are cultured at sub-confluence and relative cell numbers quantified by SRB staining at time points optimized for each system (48 h: 3C and CASM3C systems; 72 h: BT and HDF3CGF systems; 96 h: SAg system). SRB was performed by staining cells with 0.1% SRB after fixation with 10% TCA and reading wells at 560 nm.Viability and proliferation of PBMC (T cells) was quantified by Alamar Blue reduction for the SAg and BT systems. For PBMC viability (referred to as PBMC Cytotoxicity within the assay endpoint names), cells were plated (75,000/well in a 96-well plate) and then chemical samples added for 1 h before addition of activators, SEB and TSST-1 (20 ng/mL final concentration each). Cells were incubated for 90 h. Then, Alamar Blue (20 uL/well) (Invitrogen, Cat DAL1100) was added for 6 h, and the plates were read with a fluorescence microplate reader at 546/580 nm (excitation/emission). For PBMC proliferation, cells were plated and activated as above but incubated for only 16 h prior to addition of Alamar Blue. Plates were read after 6 h.
In the case of `Cc1cc(C)c(O)c(C)c1`, the outcome was inactive. As for `c1ccc2c(c1)ccc1ccccc12`, the result was inactive. With `O=C(OCCOCCOC(=O)c1ccccc1)c1ccccc1`, the outcome was inactive.

In the case of `CC(C)(C)c1ccc(O)c(C(C)(C)C)c1`, the AC50 is 12.4 µM (active). With `OCCC(F)(F)C(F)(F)C(F)(F)C(F)(F)C(F)(F)C(F)(F)C(F)(F)C(F)(F)F`, the half-maximal activity concentration (AC50) was 18.2 µM (active) and 15.6 µM (active); the result was inactive.

Regarding `O=C(O)c1ccccc1C(c1ccc(O)cc1)c1ccc(O)cc1`, the result was inactive. For the compound `O=[N+]([O-])c1ccc(O)cc1`, the outcome was inactive. The same measure, in the same setting: with `CC1=C(/C=C/C(C)=C/C=C/C(C)=C/C(=O)O)C(C)(C)CCC1` the entry was “inactive”. For the compound `CCN(CC)CCNc1ccc(CNC=O)c2sc3ccc(OC)cc3c(=O)c12`, the AC50 is 25.4 µM (active). For the compound `CC[C@H](c1ccc(O)cc1)[C@@H](CC)c1ccc(O)cc1`, the AC50 was 30.6 µM (active). On to `O=C(O)Cc1cc(I)c(Oc2cc(I)c(O)c(I)c2)c(I)c1`, for which the outcome was inactive.

As for `CCc1nn(C2CCCCC2)c2cc(C3(C#N)CCC(C(=O)O)CC3)ccc12` (stereo not given), the half-maximal activity concentration (AC50) was 5.87 µM (active).

For `COCC(C)O` (stereo not given), the result was inactive. For `CC[C@H](C)[C@@H](C(=O)O)n1sc2ccccc2c1=O`, the outcome was inactive. Regarding `COc1ccc([N+](=O)[O-])cc1N`, the outcome was inactive. With `ClC1=C(Cl)C(Cl)(Cl)C(Cl)=C1Cl`, the half-maximal activity concentration (AC50) was 6.82 µM (active). `CCCCCCCC(=O)O`: the result was inactive. Consider `Oc1cc2ccccc2c2ccccc12`, for which the AC50 is 16.6 µM (active). As to `CC(C)(C)c1cccc(C(C)(C)C)c1O`, the outcome was inactive.

On to `COCC(C)OCC(C)O` (stereo not given), for which the outcome was inactive.

In the case of `CCCCCCC(=O)O`, the outcome was inactive. Turning to `Cc1cc(CCN2CCN(c3nsc4ccccc34)CC2)cc2c1NC(=O)CC2(C)C`, the AC50 was 20 µM (active). As for `CCCOc1sc(C(=O)N2CCC(c3cc(CN)ccc3F)CC2)c(C)c1Br`, the AC50 was 5.82 µM (active). Regarding `CCCCOCCO`, the result was inactive.

`CCCCC(CC)COC(=O)CCCCC(=O)OCC(CC)CCCC` (stereo not given): the result was inactive. Consider `CCCCCCCCCCCCCC[N+](C)(C)C`, for which the concentration at half-maximal activity (AC50) was 5.31 µM (active). Consider `OCCC(F)(F)C(F)(F)C(F)(F)C(F)(F)C(F)(F)C(F)(F)F`, for which the outcome was inactive. For the compound `COC(=O)CCCCC(=O)OC`, the outcome was inactive. For the compound `CN1CCN(c2ccccc2/C=C2\SCCN(c3ccc(Cl)c(Cl)c3)C2=O)CC1`, the AC50 was 15 µM (active). Turning to `Cc1oc(-c2ccccc2)nc1CCOc1ccc(C[C@H](Nc2ccccc2C(=O)c2ccccc2)C(=O)O)cc1`, the concentration at half-maximal activity (AC50) is 15.1 µM (active). Turning to `c1ccc2cc3c(ccc4ccccc43)cc2c1`, the outcome was inactive.

With `C=C(C)C(=O)OCCC(F)(F)C(F)(F)C(F)(F)C(F)(F)C(F)(F)C(F)(F)F`, the result was inactive and the concentration at half-maximal activity (AC50) is 20 µM (active). Consider `c1ccc2c(c1)Cc1ccccc1-2`, for which the result was inactive. In the case of `CCC(=C(c1ccc(O)cc1)c1ccc(OCCN(C)C)cc1)c1ccccc1`, the AC50 is 8.19 µM (active). With `CCCCCCCCOC(=O)CCCCCCCCC(=O)OCCCCCCCC`, the result was inactive.

In the case of `Nc1cccc2c(N)cccc12`, the outcome was inactive. For the compound `NCC(F)(F)C(F)(F)C(F)(F)C(F)(F)C(F)(F)C(F)(F)C(F)(F)F`, the result was inactive. `CCCOC(=O)c1ccc(O)cc1`: the result was inactive.

Usually AC50 stands for the concentration at which the activity in the assay is half-maximal.
